An excerpt weighted towards active compounds, which were near 11% of everything screened.
HEK cytotox: cytotoxic compounds in HEK 293 cells; HEK 293 viability, ATP luminescence (CellTiter-Glo), 48-72 h; Potency, µM (titrated, usually from 115 µM), for inactives: at the top dose activity change, negative = cytotoxicity, usual class: inhibitors; 94,000 tested, 6.6% active; further: on the % scale 0 is the no-effect control and ±100 the full control effect; nearly all actives have a fitted effect of over 60% in size
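HEK 293 cells seeded at 250 cells/well were exposed to compound for 48 or 72 hr at 37 degree Celsius. Viability taken as ATP content by CellTiter-Glo luminescence.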
hNpr1 antagonist: human Npr1 receptor antagonism; HEK293 hNpr1 GloSensor cGMP, ANP-stimulated luminescence; Potency, µM (titrated, usually from 46.3 µM), for inactives: at the top dose activity change, negative = inhibition, actives largely listed as inhibitors; 76,000 tested, 1.6% active; calls by dose curve; further: on the % scale 0 is the no-effect control and ±100 the full control effect; nearly all actives have a fitted effect of over 60% in size
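HEK293 cells stably expressing human Npr1 and cGMP GloSensor pGS-40F, loaded 2 h with 2% GloSensor reagent, given compound 30 min at room temperature. Luminescence read before and 20 min after 0.1 nM hNppA.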
NIH3T3 tox: kills NIH 3T3 cells; 94,000 tested, 4.3% active; NIH 3T3 viability, CellTiter-Glo ATP luminescence, 48-72 h; Potency, µM (top dose mostly 96.7 µM), without a hit: top-dose activity change, negative = cytotoxicity, usual class: inhibitors; AID 1345082; further: on the % scale 0 is the no-effect control and ±100 the full control effect; nearly all actives have a fitted effect of over 55% in size
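Cytotoxicity is measured as loss of cellular ATP: NIH 3T3 cells (400/well) are exposed to compound for 48 or 72 hr at 37 °C, then CellTiter-Glo luminescence is imaged after 10 min at room temperature.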
FLuc inh: blocks purified firefly luciferase enzyme activity; P08659; purified P. pyralis luciferase, luminescence, biochemical; Potency, µM (series often up to 115 µM), usual class: inhibitors; 76,000 tested, 2.5% active; AID 1347043; further: on the % scale 0 is the no-effect control and ±100 the full control effect; nearly all actives have a fitted effect of over 65% in size
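Luminescence read by CCD imaging after purified firefly luciferase (10nM final) was added to substrate buffer holding 10uM D-luciferin and 10uM ATP, pH 7.5, pre-dosed with compound.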
Npr1 antag conf: hNpr1 antagonism, confirmation assay; shares compounds with hNpr1 antagonist; Potency, µM (series often up to 57.6 µM), without a hit: at the highest dose activity change, negative = inhibition, actives largely listed as inhibitors; HEK293 hNpr1 cGMP GloSensor luminescence, ANP-stimulated; 1,400 tested, 76% active; calls by dose curve; further: nearly all actives have a fitted effect of over 70% in size
Npr2 selectivity: selectivity test of Npr1 antagonists against human Npr2; shares compounds with hNpr1 antagonist; HEK293 hNpr2 GloSensor cGMP luminescence, CNP-stimulated; Potency, µM (series often up to 57.6 µM), for inactives: at the top dose activity change, negative = inhibition, usual class: inhibitors; 1,400 tested, 67% active; AID 1347046; calls by dose curve; further: nearly all actives have a fitted effect of over 70% in size
FLuc counter: FLuc enzyme inhibition, Npr1 counter-screen; Potency, µM (doses to about 57.6 µM), without a hit: top-dose activity change, negative = inhibition, most hits filed as inhibitors; purified FLuc enzyme, luminescence, Km substrate; AID 1347047; 1,400 tested, 0.7% active; shares compounds with hNpr1 antagonist; further: 0% is about no effect
GloSensor ctrl: reduces cGMP signal in GloSensor control cells. HEK293 GloSensor cGMP, SNP-stimulated, luminescence. AID 1347051. shares compounds with hNpr1 antagonist. 1,400 tested, 69% active. Potency, µM (highest dose often 57.6 µM), without a hit: top-dose activity change, negative = inhibition, most hits filed as inhibitors; calls by dose curve; further: on the % scale 0 is the no-effect control and ±100 the full control effect; nearly all actives have a fitted effect of over 70% in size
Active calls of the source: *; [ ] = another dose, or the depositor's remark. Unless noted, the call rests on the fitted dose curve; in most records, active means well fitted curve in the direction sought with a large enough effect; inconclusive means small, poorly fitted or top-dose-only effect, or another doubt; inactive means no such curve, though single readings can be large; an effect the other way counts as inactive or inconclusive. Potency means the concentration at half of the fitted maximal effect.

CC(C)(C)C(=O)N[C@H]1C[C@@H](Cc2cc(CN3CCN(c4ccccc4)CC3)on2)C1(C)C was read as HEK cytotox inconclusive, hNpr1 antagonist 11.2µM*, NIH3T3 tox -33.6%, FLuc inh inactive, Npr1 antag conf 19.3µM*, Npr2 selectivity 17.2µM*, FLuc counter -1.4% and GloSensor ctrl 12.2µM*.
`Cc1cc(=O)n(CC(=O)Nc2ccc(C)c(F)c2)c(N2CCc3ccccc3C2)n1` gave HEK cytotox 8.91µM*, hNpr1 antagonist 15.8µM*, NIH3T3 tox inconclusive, FLuc inh inactive, Npr1 antag conf -16.6%, Npr2 selectivity -26.3%, FLuc counter 0.5% and GloSensor ctrl -20.3%.
`CC(C)c1ccc(NC(=O)c2cc3n(n2)CC(c2ccc(Cl)cc2)OC3)cc1` (stereo not drawn) gave HEK cytotox inconclusive, hNpr1 antagonist 10µM*, NIH3T3 tox -19.6%, FLuc inh inactive, Npr1 antag conf 13.7µM*, Npr2 selectivity inconclusive, FLuc counter -15.2% and GloSensor ctrl 10.9µM*.
`CC(C)c1noc(C2Cc3ccccc3N2C(=O)CCn2cnnn2)n1` (stereo not drawn) gave HEK cytotox 6.2%, hNpr1 antagonist -1.8%, NIH3T3 tox 2.7% and FLuc inh inactive.
Screening O=C(c1ccc(OC(F)(F)F)cc1)N1CCN(c2cc(-c3ccc(Cl)cc3)[nH]n2)CC1 returned HEK cytotox 31.6µM*, hNpr1 antagonist 11.2µM*, NIH3T3 tox 17.8µM*, FLuc inh inactive, Npr1 antag conf 19.3µM*, Npr2 selectivity 21.7µM*, FLuc counter 3.2% and GloSensor ctrl 19.3µM*.
For CCc1ccc(C(=O)N2CCN(C(=O)c3nnn4c3COC(c3ccc(C)cc3)C4)CC2)cc1 (stereo not drawn) the results were HEK cytotox inconclusive, hNpr1 antagonist inconclusive, NIH3T3 tox -16.8%, FLuc inh inactive, Npr1 antag conf 19.3µM*, Npr2 selectivity 19.3µM*, FLuc counter -0.7% and GloSensor ctrl 19.3µM*.
For CCc1cc(=O)n(CC(=O)Nc2ccc3c(c2)OCCO3)c(-c2cccc(F)c2)n1 the results were HEK cytotox inconclusive, hNpr1 antagonist inconclusive, NIH3T3 tox inconclusive, FLuc inh inactive, Npr1 antag conf inconclusive, Npr2 selectivity -27.4%, FLuc counter 0.7% and GloSensor ctrl inconclusive.
Screening O=C(NCC1CCOCC1)Nc1ccccc1Cl returned HEK cytotox 10.7%, hNpr1 antagonist 0.6%, NIH3T3 tox inactive and FLuc inh inactive.
`Cc1cnc(CC2CCCN(C(=O)c3ccncc3)C2)n1CC1CC1` (stereo not drawn) gave HEK cytotox -4.9%, hNpr1 antagonist 2.3%, NIH3T3 tox -16.0% and FLuc inh inactive.
Screening O=C(CCn1nnc2ccccc21)N1CCc2c(ncnc2N2CCOCC2)C1 returned HEK cytotox -16.1%, hNpr1 antagonist 1.1%, NIH3T3 tox -28.6% and FLuc inh inactive.
`COc1ccc2cc(C3CN(Cc4nc(C(N)=O)no4)CCO3)ccc2c1` (stereo not drawn) gave HEK cytotox -3.4%, hNpr1 antagonist 3.0%, NIH3T3 tox -26.5% and FLuc inh inactive.
Cc1ccc(S(=O)(=O)N2CCC(n3cnnc3-c3ccccc3)CC2)cc1C was read as HEK cytotox inconclusive, hNpr1 antagonist -22.9%, NIH3T3 tox inconclusive, FLuc inh inactive, Npr1 antag conf inconclusive, Npr2 selectivity inconclusive, FLuc counter -0.7% and GloSensor ctrl -3.6%.
`OC1CN(Cc2ccccc2)CCN(Cc2cn[nH]c2-c2ccc(Cl)cc2)C1` (stereo not drawn) gave HEK cytotox inconclusive, hNpr1 antagonist -7.0%, NIH3T3 tox inconclusive and FLuc inh inactive.

Source: PubChem BioAssay
